SARS PLpro yeast – SARS-CoV PLP inhibition in yeast. S. cerevisiae expressing SARS-CoV PLpro, growth rescue. AID 485353. Potency, µM (top dose mostly 32.9 µM), without a hit: top-dose activity, positive = growth rescue, hits mostly activators. hit rate 0.19% among 330,000; calls by dose curve; further: potency means the concentration at half of the fitted maximal effect; 0% is about no effect; nearly all actives have a fitted effect of over 55% in size
Pf growth 96h – inhibits malaria parasite growth, 96 h | P. falciparum luciferase reporter growth, 96 h | Potency, µM (series often up to 28.7 µM), for the others: top-dose activity change, negative = inhibition, usual class: inhibitors | hit rate 6.9% among 320,000; further: potency means the concentration at half of the fitted maximal effect; on the % scale 0 is the no-effect control and ±100 the full control effect
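Readout is luminescence from an integrated firefly luciferase in P. falciparum. Red cells, 2% hematocrit and 0.05% parasitemia final, were cultured with compound through two parasite generations (96 hours) at 37 C, 5% CO2.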
Cycloheximide cs – affects cycloheximide protein synthesis inhibition readout, counter-screen; cell reporter, cycloheximide protein synthesis inhibition counterscreen; max response, %; hit rate 12% among 300,000; AID 2314; in the data active means max response mostly above about 13%, no sharp cut-off; inactive means mostly below about 14%; further: read at 38.3 µM for the half of the compounds with a filed dose; 0% is about no effect
Shiga inhibitor – inhibitors of Shiga toxin in Vero cells; Vero cells, Shiga toxin protein synthesis inhibition reporter; inhibition, % at 38.7 µM; hit rate 9.2% among 290,000; in the data active means inhibition mostly above about 28%, no sharp cut-off; inactive means mostly below about 43%; further: 0% is about no effect
AMA1-RON2 inh – disrupts binding of P. falciparum AMA1 to RON2; Potency, µM (top dose mostly 58.2 µM), for the others: top-dose activity change, negative = inhibition, actives largely listed as inhibitors; hit rate 0.2% among 360,000; AlphaScreen AMA1-biotinylated RON2 peptide binding;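 further: potency means the concentration at half of the fitted maximal effect; 0% = vehicle wells and -100% = peptide control; nearly all actives have a fitted effect of over 45% in size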
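AMA1 (3D7) with his tag at 25 nM final met compounds first, then biotinylated RON2 peptide at 25 nM; detection used donor plus acceptor beads, 10 µg/mL apiece, read by AlphaScreen after 30 min at room temperature.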
Pf growth 48h – inhibits P. falciparum growth in the first generation, 48 h. P. falciparum luciferase growth in erythrocytes, 48 h. Potency, µM (doses to about 28.7 µM), inactives show top-dose activity change, negative = inhibition, usual class: inhibitors. hit rate 5.9% among 310,000; further: potency means the concentration at half of the fitted maximal effect; on the % scale 0 is the no-effect control and ±100 the full control effect
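In quantitative HTS format, infected erythrocytes bearing luciferase-reporter parasites were treated for a single generation at 37 C. Luminescence after adding detection reagent served as the growth measure.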
Numbers without * were called inactive; ? = inconclusive; / = no result shown; [ ] = remark or other dose. The list is not random: actives were taken first. Their share in the collection is about 19%. Unless noted, the call rests on the fitted dose curve; in most records, active means well fitted curve in the direction sought with a large enough effect; inconclusive means small, poorly fitted or top-dose-only effect, or another doubt; inactive means no such curve, though single readings can be large; an effect the other way counts as inactive or inconclusive.

SMILES	SARS PLpro yeast	Pf growth 96h	Cycloheximide cs	Shiga inhibitor	AMA1-RON2 inh	Pf growth 48h
COc1ccc(N2CCN(C(CNC(=O)c3ccc4c(c3)OCO4)c3cccnc3)CC2)cc1 (configuration not stated)	0.1%	?	9.8	10.0	-9.4%	-9.9%
Cc1cc2c(cc1C)-c1nnnn1C(N1CCCC1)C(=O)N2 (configuration not stated)	/	/	/	/	18.7%	/
Cc1ccc(C)c(N2CCN(C(=O)C3CCCN(c4ncnc5c4nc4n5CCCCC4)C3)CC2)c1 (configuration not stated)	-11.3%	?	9.0	-4.6	-11.8%	9.28µM*
COc1ccc(C(=O)CC(=O)C(=O)Nc2ccc(C)c(Cl)c2)cc1	2.7%	13.7%	22.7*	29.0	108.1%	/
COc1cccc(-c2cc(C(=O)NC3CCCCC3)no2)c1	-0.8%	64.6%	19.7	80.6*	-3.6%	89.1%
CN(C)c1ccc(C2Nc3ccccc3C(=O)N2NS(C)(=O)=O)cc1 (configuration not stated)	-1.0%	?	15.4*	19.7	-3.0%	11.3%
CCN(CC)C(=O)Cn1cc(S(=O)(=O)CC(=O)NC2CCCCC2)c2ccccc21	-0.4%	-14.7%	-5.6	-29.2	6.0%	-10.2%
Cc1ccc2oc(-c3ccccc3)c(C(=O)O)c(=O)c2c1	-25.8%	92.4%	44.1*	80.0*	-5.0%	146.5%
COc1ccccc1OCC#CCSc1ncccn1	-1.3%	-11.8%	23.7*	54.1	-4.3%	0.0%
CCOCCCn1c(=S)[nH]c2cc(C(=O)NC3CCCC(C)C3C)ccc2c1=O (configuration not stated)	0.0%	?	-3.5	2.4	91.8%	13.0%
O=C(Cn1cnc2c(nnn2Cc2ccc(F)cc2)c1=O)NCc1ccco1	-7.1%	?	-1.6	12.1	0.0%	-7.0%
O=[N+]([O-])c1cccc(-c2ncc3ccccn23)c1	1.6%	50.2%	31.0*	68.0*	-0.7%	?
O=C(Nc1ccc2c(c1)OCCO2)C1c2ccccc2OCC(=O)N1Cc1cccnc1 (configuration not stated)	/	/	/	/	0.9%	/
CC(=O)Nc1ccc(-c2ccnc3c2CC(C(=O)NCc2ccccc2)O3)cc1 (configuration not stated)	/	/	/	/	-2.4%	/
CCC(CC)c1nnc(NC(=O)c2ccc3ccccc3n2)s1	1.3%	194.5%	37.7*	105.0*	123.1%	243.2%
O=C(C1CC1)N1CCc2cc(Br)cc(S(=O)(=O)NCc3ccccn3)c21	0.7%	50.5%	-3.3	-3.2	69.2%	-18.2%
Clc1cccc(Cl)c1Cn1cnc(=NCc2ccco2)c2[nH]cnc21	-2.1%	/	21.8*	38.3	-23.0%	14.7µM*
COc1cc2c(c(OC)c1OC)-c1c(cc3c(c1OC)OCO3)C1OC2[C@@H](C)[C@H]1C (some centres not stated)	-3.1%	?	-3.5	-3.7	-9.1%	?
Cc1ccc(NC(=O)CCc2ccccc2)cc1C	/	/	/	/	-1.1%	/
COc1ccc(C=NNc2nc3ccccc3s2)cc1	/	/	/	/	32.8%	/
COc1ccc(/C=C2\Oc3cc(OCC(=O)N4CCC[C@H]4CO)ccc3C2=O)c(OC)c1	-4.8%	?	-1.1	2.5	5.8%	?
NC(=O)c1ccccc1NC(=O)Nc1cccc(Cl)c1Cl	-3.2%	0.0%	6.0	1.0	-2.6%	11.2%
O=c1[nH]c(=S)[nH]c2sc3c(c12)CCCCCC3	9.5%	?	-2.5	-10.0	35.8%	-7.2%
CC1(C)OC(=O)C(=NNc2ccc(C(=O)O)cc2)C(=O)O1	1.2%	7.3%	14.9	17.1	7.2%	26.2%
CON(c1nc(Cl)nc(N(C)C)n1)S(=O)(=O)c1ccc(C)cc1	-4.9%	-15.2%	5.4	4.5	-5.6%	0.0%
SMILES	SARS PLpro yeast	Pf growth 96h	Cycloheximide cs	Shiga inhibitor	AMA1-RON2 inh	Pf growth 48h
Cc1ccc(NC(=O)NNC(=O)C2CCN(Cc3ccc(F)cc3Cl)CC2)cc1	0.0%	?	1.0	-5.4	70.6%	?
O=C1OC(c2ccccc2)=N/C1=C\C=C\c1ccccc1[N+](=O)[O-]	23.1%	0.465µM*	-0.8	-2.7	5.8%	19.1%
Cc1cccc(C(=O)OCC(=O)N2CC(=O)Nc3ccccc32)c1C	1.1%	/	/	/	3.9%	/
COc1ccccc1/C=C/C=N/NC(=O)c1ccccn1	-4.9%	-2.0%	22.6*	55.5*	?	358.5%
CCn1cc(C(=O)N(C)c2ccc(OC)cc2OC)c2cc(OC)c(OC)cc2c1=O	-0.9%	1.4%	47.1*	58.0*	7.9%	-4.4%
CCOC(=O)[C@]12CCC=C1N(Cc1cccc3ccccc13)C(=O)[C@H](CC(=O)N1CCCC1)C2	/	/	/	/	-9.2%	/
COc1ccc(C(=O)NCC(c2cccnc2)N2CCN(c3ccccc3OC)CC2)cc1OC (configuration not stated)	4.1%	?	-0.7	-1.4	2.9%	?
Cc1cccc(C(C)C)c1NC(=O)c1cccnc1	1.6%	11.7µM*	-0.9	1.7	-14.7%	14.5%
COc1cccc(NC(=O)c2cc(Cl)nnc2Cl)c1	-0.9%	?	-2.7	-7.3	14.5%	3.7µM*
COc1ccc(CCNC(=O)CCc2cn(C)c3ccccc23)c(OC)c1OC	0.7%	?	1.1	-1.8	6.0%	11.7µM*
O=C(CCCOc1ccccc1)NCCc1ccccc1	-1.8%	?	14.2*	29.3	29.4%	116.6%
CC(=O)Nc1ccccc1C(=O)C(=O)Nc1cccc(F)c1	/	/	/	/	-10.0%	/
Cc1cc(-c2csc(NC(=O)c3ccc(=O)[nH]c3)n2)c(C)n1Cc1ccccc1	-2.4%	37.4%	3.0	-10.7	-0.5%	-3.9%
COc1cccc(CN(C)C(=O)C2CC(=O)N(c3ccc4c(c3)OCCO4)C2)c1 (configuration not stated)	-1.5%	-0.3%	/	/	6.1%	?
Nc1ccc(C(=O)Nc2nc3ccccc3s2)cc1	-17.5%	243.5%	40.8*	41.7*	-3.2%	147.2%
O=C(CSCc1ccc(F)cc1)NCc1ccco1	-1.9%	/	21.3*	42.1	10.0%	-7.7%
CCc1cccc(NC(=O)CCCCCC2NC(=O)NC2C)c1 (configuration not stated)	-1.0%	?	-2.5	-6.0	-17.1%	-5.2%
CC(C)=CCC12Oc3cc(O)ccc3C1(O)Oc1cc(O)c([C@H]3C=C(C)CC(c4ccc(O)cc4O)[C@H]3C(=O)c3ccc(O)cc3O)c(O)c1C2=O (some centres not stated)	/	/	/	/	-15.4%	/
CCc1ccc2[nH]c(=O)c(CN(Cc3nnnn3C3CCCC3)C3CCCCC3)cc2c1	0.1%	0.6%	-1.6	-13.5	-9.5%	8.28µM*
FC(F)Sc1ccc(NC(=S)NC2CCCCC2)cc1	-16.5%	?	30.5*	113.6	0.0%	/
N#CCCCCn1c(-c2cncs2)nc2ccccc21	0.3%	/	5.0	19.9	41.0%	0.8%
CCOc1ccccc1-c1cc(C(=O)N/N=C/c2ccc(O)c(OC)c2)c2ccccc2n1	?	-7.0%	8.1	16.7	2.0%	?
O=C(Nc1nc(-c2ccccc2)cs1)c1ccc(=O)[nH]c1	2.8%	60.8%	24.0*	67.3*	4.3%	28.0%
Cc1cc(C)nc(N/N=C/c2cccc(Cl)c2)n1	14.8%	7.0%	18.0*	49.0	72.9%	32.0%
CCN1CCN(C(=O)C2CCC(CNS(=O)(=O)c3ccccc3)CC2)CC1 (configuration not stated)	-2.1%	/	-2.4	-5.7	-4.3%	-9.4%

Screening results (PubChem)
